39 compounds from PubChem BioAssay (EPA / NIEHS) can be followed below.

Each structure is given as a SMILES string. Values joined by “and” are separate entries in the source; they are usually repeats but may differ in a detail not shown here. Identical values can stand only once. Where a structure was tested more than once in an assay, its records may differ in their call. Active and inactive are the calls of the source. Rule for the calls: active = hit-call score of the fitted dose curve at least 0.9, where 1 is the maximum; inactive = score below 0.9.

The AC50 is the concentration giving half of the maximal activity seen.

This assay can be described thus: BSK_4H_SRB: Viability Assessment in the BioMAP Diversity Plus: 4H Assay (AID 2283027).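 For AC50: curves fitted both ways versus DMSO so AC50 may be loss or gain.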 The following applies: primary human endothelial cells (HUVEC). The procedure: BSK_4H is a cell-based, multiplexed-readout assay that uses umbilical vein endothelium, a human vascular primary cell, with measurements taken at 24 hours after chemical dosing in a 96-well plate.BSK_4H_SRB is an assay component measured in the BSK_4H assay. It measures […] related to cell death using Sulforhodamine staining technology.Data from the assay component BSK_4H_SRB was analyzed into 1 assay endpoint. This assay endpoint, BSK_4H_SRB, was analyzed with bidirectional fitting relative to DMSO as the negative control and baseline of activity. Using a type of viability reporter, gain or loss-of-signal activity can be used to understand changes in the signaling. Furthermore, this assay endpoint can be referred to as a primary readout, because this assay has produced multiple assay endpoints where this one serves a signaling function. To generalize the intended target to other relatable targets, this assay endpoint is annotated to the cell morphology intended target family, where the subfamily is cell conformation.
The levels of cell surface (or secreted, indicated by the prefix "s") biomarker endpoints were measured by ELISA. Overt cytotoxicity to cells in confluent adherent cultures (all systems other than the BT system) was assessed by measuring total protein levels using sulforhodamine B (SRB) staining in parallel cultures at the time of biomarker measurements, indicated as SRB endpoints. For proliferation assays for adherent cell types, individual cell types are cultured at sub-confluence and relative cell numbers quantified by SRB staining at time points optimized for each system (48 h: 3C and CASM3C systems; 72 h: BT and HDF3CGF systems; 96 h: SAg system). SRB was performed by staining cells with 0.1% SRB after fixation with 10% TCA and reading wells at 560 nm.Viability and proliferation of PBMC (T cells) was quantified by Alamar Blue reduction for the SAg and BT systems. For PBMC viability (referred to as PBMC Cytotoxicity within the assay endpoint names), cells were plated (75,000/well in a 96-well plate) and then chemical samples added for 1 h before addition of activators, SEB and TSST-1 (20 ng/mL final concentration each). Cells were incubated for 90 h. Then, Alamar Blue (20 uL/well) (Invitrogen, Cat DAL1100) was added for 6 h, and the plates were read with a fluorescence microplate reader at 546/580 nm (excitation/emission). For PBMC proliferation, cells were plated and activated as above but incubated for only 16 h prior to addition of Alamar Blue. Plates were read after 6 h.
`O=C(NO)c1ccccc1`: the result was inactive.

On to `Oc1ccc(Cc2ccccc2O)cc1`, for which the outcome was inactive.

Consider `Clc1ccc(Nc2nnc(Cc3ccncc3)c3ccccc23)cc1`, for which the outcome was inactive. Same read-out and setting: the same measure for `CCCCCCCCCCCC`: “inactive”; for `C[C@]12CC[C@@H]3c4ccc(O)cc4CC[C@H]3[C@@H]1C[C@@H](O)[C@@H]2O`: “inactive”. On to `Oc1c(Cl)cc(Cl)cc1Sc1cc(Cl)cc(Cl)c1O`, for which the half-maximal activity concentration (AC50) was 23.9 µM (active) and 23.7 µM (active). As for `COC1=CC(=O)C[C@@H](C)[C@]12Oc1c(Cl)c(OC)cc(OC)c1C2=O`, the outcome was inactive. As for `Oc1cc2ccccc2cc1O`, the result was inactive. Regarding `C=COC(=O)C(C)(C)CCCCCC`, the AC50 is 34.3 µM (active). Regarding `CCCCCCCCCCCCCCCCCC[N+](C)(C)Cc1ccccc1`, the half-maximal activity concentration (AC50) was 2.63 µM (active).

As for `CCOC(=O)CN[C@@H](C(=O)N1CC[C@H]1C(=O)NCc1ccc(/C(N)=N/O)cc1)C1CCCCC1`, the result was inactive. In the case of `O=P(O)(O)CCC(F)(F)C(F)(F)C(F)(F)C(F)(F)C(F)(F)C(F)(F)C(F)(F)C(F)(F)F`, the outcome was inactive and the concentration at half-maximal activity (AC50) was 42.7 µM (active). Turning to `O=P(O)(O)CCC(F)(F)C(F)(F)C(F)(F)C(F)(F)C(F)(F)C(F)(F)F`, the result was inactive.

`CC(=O)Nc1ccc(O)cc1`: the outcome was inactive.

Consider `CCCCc1oc2ccccc2c1C(=O)c1cc(I)c(OCCN(CC)CC)c(I)c1`, for which the AC50 is 13.1 µM (active). For `C=CC(=O)OCCC(F)(F)C(F)(F)C(F)(F)C(F)(F)C(F)(F)C(F)(F)C(F)(F)C(F)(F)F`, the result was inactive. As to `CC(C)(C)c1ccc(O)c(O)c1`, the half-maximal activity concentration (AC50) is 5.52 µM (active). For `COc1cc(OC)nc(NC(=O)NS(=O)(=O)Nc2ccccc2C(=O)N(C)C)n1`, the outcome was inactive.

As for `CC[N+](CC)(CC)Cc1ccccc1`, the result was inactive. Consider `O=S(=O)(O)C(F)(F)C(F)(F)C(F)(F)C(F)(F)C(F)(F)C(F)(F)C(F)(F)C(F)(F)C(F)(F)C(F)(F)F`, for which the outcome was inactive.

In the case of `Cc1ccc(C(=O)c2ccccc2)cc1`, the concentration at half-maximal activity (AC50) was 36.5 µM (active). With `COCN(COC)c1nc(N(COC)COC)nc(N(COC)COC)n1`, the result was inactive.

Turning to `CN(C)CCOC(c1ccccc1)c1ccccc1`, the result was inactive. Regarding `O=C1c2ccc(O)c(O)c2C(=O)c2c(O)ccc(O)c21`, the outcome was inactive. As to `O=C(CC(=O)C(F)(F)C(F)(F)C(F)(F)F)c1cccs1`, the half-maximal activity concentration (AC50) is 34.4 µM (active) and 44.3 µM (active). As for `CCCCC(CC)C(=O)OCCOCCOCCOCCOC(=O)C(CC)CCCC` (stereo not given), the result was inactive. Take `CCC(C)c1ccccc1O` (stereo not given): the result was inactive. For the compound `CCCCC(CC)C(=O)O` (stereo not given), the result was inactive. For the compound `CN(C)c1ccc(C(=C2C=CC(=[N+](C)C)C=C2)c2ccccc2)cc1`, the AC50 is 0.0527 µM (active).

`CCCCCCCCCCCCCCC`: the result was inactive.

Regarding `O=C(CCCN1CCC(O)(c2ccc(Cl)cc2)CC1)c1ccc(F)cc1`, the concentration at half-maximal activity (AC50) was 9.78 µM (active).

`COc1cccc(O)c1`: the outcome was inactive. The same measure, in the same setting: in the case of `OCC(CO)(CBr)CBr` it was “inactive”. `C=CC(C)(CCC=C(C)C)OC(C)=O` (stereo not given): the concentration at half-maximal activity (AC50) is 34.2 µM (active).

For the compound `O=C(O)C(F)(F)OC(F)(F)C(F)(F)OC(F)(F)C(F)(F)OC(F)(F)C(F)(F)C(F)(F)C(F)(F)F`, the AC50 is 47.9 µM (active) and 52.7 µM (active). As for `CCCCC=O`, the outcome was inactive. Still for that read-out and setting: the same measure for `CC1=NN(c2ccccc2)C(=O)C1`: “inactive”. For the compound `O=C(O)CCC(F)(F)C(F)(F)C(F)(F)C(F)(F)C(F)(F)C(F)(F)F`, the result was inactive. On to `NC(=NCCCCCCN=C(N)/N=C(\N)Nc1ccc(Cl)cc1)/N=C(\N)Nc1ccc(Cl)cc1`, for which the AC50 was 4.85 µM (active).
